Compound activity deposited in PubChem by Broad Institute.
Hits are enriched below; roughly 6.7% of the tested compounds scored in any of these assays.
C diff HTS = inhibitors of Clostridium difficile growth | Clostridium difficile clinical isolate growth, OD600, 24 h; active compounds read low | growth activity, negative = inhibition, % at 16 µg/mL (by protocol) | 0.25% of 86,000 active | AID 1259249;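 active means mean growth activity at or below -80% and every replicate also at or below -80%; inconclusive means mean at or below -80% but some replicate above -80%; inactive means mean growth activity above -80%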
T cruzi growth-1 = blocks T. cruzi growth in NIH3T3 culture. T. cruzi beta-gal in NIH3T3, GalScreen luminescence, 90 h. inhibition, % at 8.34 µM. 5.9% of 77,000 active;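 active means mean inhibition above about 93%, with at least 55% of replicates each passing it, limit read from the data, passing the limit was not always enough; inconclusive means only one of those two conditions holds; inactive means neither condition holds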
Pf Dd2 growth = inhibitors of Plasmodium falciparum Dd2 growth. 2.3% of 94,000 active. P. falciparum Dd2 growth, SYBR Green, 72 h; active compounds read low. activity change, % at 10 µM; in the data active means activity change below about -80%; inconclusive means no clear call, values can overlap the other calls
T cruzi growth-2 = Trypanosoma cruzi proliferation inhibition; shares compounds with T cruzi growth-1; T. cruzi beta-gal in NIH3T3, GalScreen luminescence, 90 h; inhibition, % at 8.35 µM; 72% of 5,600 active; AID 651739;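 active means mean replicate inhibition above about 95% and at least 55% of replicates individually reaching it, limit read from the data; inconclusive means only one of the two criteria is met; inactive means neither criterion is met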
T cruzi growth-3 = blocks T. cruzi growth in NIH3T3 host cells. shares compounds with T cruzi growth-1. T. cruzi beta-gal in NIH3T3, GalScreen luminescence, 90 h. inhibition, % at 2.09 µM. 21% of 5,600 active. AID 651740;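 active means mean inhibition above about 95%, with at least 55% of replicates also reaching it, limit read from the data; inconclusive means meets just one of the two conditions; inactive means meets neither condition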
3T3 cytotox = NIH/3T3 (mouse) viability loss; shares compounds with T cruzi growth-1; NIH/3T3 viability, CellTiter-Glo ATP luminescence, 90 h; cytotoxicity (signal decrease), % at 8.35 µM; 14% of 5,600 active;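 active means mean signal decrease across replicates above about 35% based on untreated-well scatter, with enough replicates individually passing, limit read from the data; inconclusive means no rule stated though some were filed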
3T3 cytotox 2 = cytotoxicity in mouse NIH/3T3 fibroblasts | 56% of 5,600 active | shares compounds with T cruzi growth-1 | inhibition, % at 24.9 µM | NIH/3T3 viability, CellTiter-Glo ATP luminescence, 90 h;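 active means mean loss of cell viability signal at or above a set limit, and enough replicates individually reaching it; inconclusive means meets only the mean limit or only the replicate share; inactive means meets neither condition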
Large screens that a line does not name were inactive (follow-up assays come after a bar, where shown); ! = a repeat was not active.

C[C@H](CO)N1C[C@H](C)[C@H](CN(C)C(=O)Nc2ccc3c(c2)OCO3)OCCCC[C@H](C)Oc2ccc(NC(=O)C3CCCCC3)cc2C1=O	T cruzi growth-1 97 | T cruzi growth-2 109 | T cruzi growth-3 inactive | 3T3 cytotox inactive | 3T3 cytotox 2 inactive
COc1ccc(CN(C)C[C@@H]2OCCCC[C@H](C)Oc3ccc(NC(=O)Nc4cccc5ccccc45)cc3C(=O)N([C@@H](C)CO)C[C@H]2C)cc1	none
CC(C)CC#Cc1ccc2c(c1)O[C@@H](CN(C)C(=O)C1CCOCC1)[C@@H](C)CN([C@H](C)CO)S2(=O)=O	none
C[C@@H]1CN([C@@H](C)CO)C(=O)c2cccc(NC(=O)C3CCCCC3)c2O[C@H]1CN(C)CC1CCCCC1	none
COCC(=O)N1CCCCN2[C@H](CO)[C@@H](c3ccc(C#Cc4ccccc4)cc3)[C@H]2C1	none
C/C=C/c1ccc([C@@H]2[C@H](CO)N(C(=O)C3CC3)[C@H]2CN(CC)C(C)=O)cc1	T cruzi growth-1 100.0 | T cruzi growth-2 inactive | T cruzi growth-3 inactive | 3T3 cytotox inactive | 3T3 cytotox 2 inactive
Cc1noc(C)c1S(=O)(=O)Nc1ccc2c(c1)C(=O)N([C@H](C)CO)C[C@@H](C)[C@H](CN(C)Cc1ccc(C(=O)O)cc1)OCCCC[C@@H](C)O2	none
Cc1noc(C)c1NC(=O)Nc1cccc2c1O[C@@H](CN(C)S(=O)(=O)c1cn(C)cn1)[C@@H](C)CN([C@H](C)CO)C2=O	none (no result: C diff HTS)
C[C@H](CO)N1C[C@H](C)[C@@H](CN(C)CC2CCCC2)Oc2cc(C3=CCCC3)ccc2S1(=O)=O	T cruzi growth-1 103 | T cruzi growth-2 103 | T cruzi growth-3 inactive | 3T3 cytotox inactive | 3T3 cytotox 2 107
COc1ccc2c3c([nH]c2c1)[C@H](CO)N(S(C)(=O)=O)CC31CCN(C(=O)Cc2cccnc2)CC1	none (no result: T cruzi growth-1)
CN1C(=O)c2cc(NC(=O)c3cccc(F)c3)ccc2OC[C@H]2O[C@@H](CC(=O)NCC3CCCCC3)CC[C@H]21	none (no result: Pf Dd2 growth)
O=S(=O)(c1ccccc1)N1CC[C@H]2[C@H](CO)Nc3ccc(C#Cc4cccc(F)c4)cc3[C@H]21	none (no result: T cruzi growth-1)
C[C@@H]1CN([C@@H](C)CO)C(=O)c2ccccc2-c2ccccc2CO[C@@H]1CN(C)S(=O)(=O)c1ccccc1	none (no result: C diff HTS)
CN1CCCCN2[C@@H](CO)[C@@H](c3ccc(C#Cc4ccccc4F)cc3)[C@@H]2C1	none
C[C@@H]1CN([C@H](C)CO)C(=O)Cc2cc(NC(=O)CCN3CCOCC3)ccc2O[C@H]1CN(C)Cc1ccc(Oc2ccccc2)cc1	none
CN1c2ccc(C3=CCCCC3)cc2[C@@H]2[C@@H](CCN2C(=O)C2CCOCC2)[C@H]1CO	T cruzi growth-1 105 | T cruzi growth-2 102 | T cruzi growth-3 inactive | 3T3 cytotox inactive | 3T3 cytotox 2 inactive
O=C(NCC1CC1)[C@H]1[C@H](CO)[C@H]2Cn3c(ccc(-c4ccccc4F)c3=O)[C@@H]1N2Cc1ccccc1	none
COc1cccc(C#Cc2cnc3c(c2)C(=O)N([C@@H](C)CO)C[C@@H](C)[C@H](CN(C)C(=O)C2CCOCC2)O3)c1	none (no result: T cruzi growth-1)
COc1ccc(S(=O)(=O)Nc2ccc3c(c2)C(=O)N([C@H](C)CO)C[C@H](C)[C@H](CN(C)S(=O)(=O)c2ccc(F)cc2)OCCCC[C@H](C)O3)cc1	none
CO[C@H]1CN(C)C(=O)c2cc(NC(=O)C3CCOCC3)ccc2OC[C@H](C)N(C(C)=O)C[C@H]1C	none (no result: C diff HTS)
COc1cccc(C#Cc2ccc3c(c2)O[C@@H](CN(C)C(=O)c2ccccn2)[C@@H](C)CN([C@H](C)CO)S3(=O)=O)c1	T cruzi growth-1 inconclusive
COc1ccc(NC(=O)N2CCCCN3[C@H](CO)[C@@H](c4ccc(C5=CCCC5)cc4)[C@@H]3C2)cc1	none
C[C@@H]1CN([C@@H](C)CO)S(=O)(=O)c2ccc(C#CC3CC3)cc2O[C@@H]1CN(C)C(=O)c1ccccc1	none
O=C(Nc1ccccc1)N1CCCCN2[C@@H](CO)[C@@H](c3ccc(-c4ccncc4)cc3)[C@@H]2C1	T cruzi growth-1 inconclusive | T cruzi growth-2 inactive | T cruzi growth-3 inactive | 3T3 cytotox inactive | 3T3 cytotox 2 inactive
C[C@@H]1CN([C@H](C)CO)C(=O)c2cc(NC(=O)Nc3ccc4c(c3)OCO4)ccc2O[C@@H](C)CCCCO[C@@H]1CN(C)Cc1ccc(C(F)(F)F)cc1	none (no result: C diff HTS)
CS(=O)(=O)N1CCCCN2[C@H](C1)[C@H](c1ccc(C#Cc3ccccn3)cc1)[C@@H]2CO	T cruzi growth-1 112 | T cruzi growth-2 96 | T cruzi growth-3 inactive | 3T3 cytotox inactive | 3T3 cytotox 2 inactive
C[C@@H]1CN([C@@H](C)CO)C(=O)c2ccccc2-c2ccccc2CO[C@H]1CN(C)S(=O)(=O)c1ccc(C(F)(F)F)cc1	T cruzi growth-1 113.7 | T cruzi growth-2 102.6 | T cruzi growth-3 inactive | 3T3 cytotox inactive | 3T3 cytotox 2 29.8
C[C@@H]1CN([C@@H](C)CO)S(=O)(=O)c2ccc(C3=CCCCC3)cc2O[C@@H]1CN(C)Cc1ccncc1	T cruzi growth-1 102 | T cruzi growth-2 99 | T cruzi growth-3 inactive | 3T3 cytotox inconclusive | 3T3 cytotox 2 78
C[C@H]1CN([C@@H](C)CO)C(=O)c2cccc(NC(=O)c3ccc(-c4nccs4)cc3)c2O[C@@H]1CN(C)Cc1ccc2c(c1)OCO2	none
COc1cccc(-c2ccc3c(c2)[C@@H]2[C@@H](CCN2S(=O)(=O)c2ccccc2C)[C@@H](CO)N3)c1	none
CN1c2ccc(-c3ccccc3F)cc2[C@@H]2[C@@H](CCN2S(=O)(=O)c2ccccc2F)[C@@H]1CO	T cruzi growth-1 116 | T cruzi growth-2 100 | T cruzi growth-3 inactive | 3T3 cytotox inconclusive | 3T3 cytotox 2 41
CCC(=O)N1CCCCN2[C@@H](CO)[C@@H](c3ccc(C#Cc4ccccc4F)cc3)[C@@H]2C1	T cruzi growth-1 113 | T cruzi growth-2 102 | T cruzi growth-3 inactive | 3T3 cytotox inactive | 3T3 cytotox 2 103
